Assay outcomes from PubChem BioAssay.
The list is not random: actives were taken first. Their share in the collection is about 2.8%.
HGIII-sPLA2 inh = human group III sPLA2 inhibitors, primary screen, biochemical, QFRET, BODIPY PC-A2 liposome substrate. AID 743126, 2013. inhibition, % at 12.2 µM. QFRET BODIPY PC-A2 liposome hydrolysis, fluorescence. 0.56% of 370,000 active;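 active = inhibition above mean plus 3 SD of compounds lying within the high and low control bounds, cut at about 19% in these data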;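 also: 0% = median of test compound wells and 100% = no enzyme DMSO wells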
Target sequence (Q9NZ20 whole entry, looked up): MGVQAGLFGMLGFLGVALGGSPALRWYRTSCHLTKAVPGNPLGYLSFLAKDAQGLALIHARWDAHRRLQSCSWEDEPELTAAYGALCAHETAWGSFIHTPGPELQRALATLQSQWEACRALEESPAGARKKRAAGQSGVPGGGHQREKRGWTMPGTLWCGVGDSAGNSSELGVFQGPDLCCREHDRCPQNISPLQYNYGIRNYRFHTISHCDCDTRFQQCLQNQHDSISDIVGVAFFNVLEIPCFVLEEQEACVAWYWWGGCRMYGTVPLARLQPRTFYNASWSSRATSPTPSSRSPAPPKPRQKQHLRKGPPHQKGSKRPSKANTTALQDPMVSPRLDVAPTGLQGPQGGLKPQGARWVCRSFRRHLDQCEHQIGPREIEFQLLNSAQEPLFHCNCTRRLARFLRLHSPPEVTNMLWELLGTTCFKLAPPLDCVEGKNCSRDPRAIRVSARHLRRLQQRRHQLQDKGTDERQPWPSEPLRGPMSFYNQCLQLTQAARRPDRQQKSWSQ
bovine MsrA act = bovine MsrA enzyme activators, primary screen, biochemical, absorbance, HTS | Methionine sulfoxide reductase A (Bos taurus) | purified bovine MsrA, absorbance read-out | activation, % at 10.6 µM | 0.3% of 360,000 active | AID 602163, 2012; in the data active = activation above about 7.5%;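 also: 0% = vehicle and 100% = reference activator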
MsrA inh = bovine MsrA enzyme inhibitors, primary screen, biochemical, absorbance, HTS | Methionine sulfoxide reductase A (Bos taurus) | purified bovine MsrA, absorbance read-out | inhibition, % at 15.5 µM | 0.75% of 360,000 active; in the data active = inhibition above about 4.5%;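 also: 0% = vehicle wells with enzyme and 100% = reference inhibitor wells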
rCAG RNA binder = binders of r(CAG) RNA repeats, primary screen, biochemical, fluorescence. r(CAG) RNA repeat, TO-PRO-1 dye displacement fluorescence. inhibition, % at 3 µM. 1.3% of 370,000 active;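 active = inhibition above the plate cutoff, the mean of all test compounds on that plate plus 3 SD, cut at about 35% in these data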;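 also: 0% = DMSO alone and 100% = 100 µM mitoxantrone as full dye displacement; higher means more dye released from RNA so lower well fluorescence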
The depositor's hits bear a star; . = no result given.

SMILES | HGIII-sPLA2 inh | bovine MsrA act | MsrA inh | rCAG RNA binder
O=C(O)c1ccc(NC(=O)C(c2ccccc2)c2ccccc2)cc1 | -16 | -3 | -1 | 6
COc1cc(/C=C/C(=O)c2ccc(NS(=O)(=O)c3ccc(C)cc3)cc2)cc(OC)c1O | -21 | -4 | 4 | 47*
Cc1ccc(S(=O)(=O)NN2C(=O)/C(=C/c3cccc(F)c3)SC2=S)cc1 | -16 | -1 | 3 | 75*
COC(=O)CCC(=O)Nc1ccc(N=Nc2ccccc2)cc1 | 5 | -10 | 4 | 10
COc1cccc(/C=C2/SC(=S)N(CCCC(=O)Nc3ccc(O)cc3)C2=O)c1 | -36 | -1 | 0 | 10
O=C(O)CCCN1C(=O)/C(=C\c2ccccc2OCc2ccccc2)SC1=S | -32 | -3 | -1 | 52*
COc1cc([N+](=O)[O-])ccc1-c1ccc(C(=O)Nc2ccc(NC(C)=O)cc2)o1 | -6 | -6 | 0 | 10
O=C(CCCN1C(=O)/C(=C\c2ccccc2)SC1=S)Nc1cccc(C(=O)O)c1 | -3 | -2 | 1 | 66*
CCCCCCCNC(=O)C1(CC2CC(c3ccc(Cl)cc3)=NO2)CCN(C(=O)C2(C)CC2)CC1 (configuration not stated) | . | 8.5* | . | .
Cc1ccc(/C=N/n2c(C)n[nH]c2=S)o1 | 5 | 0 | 4.6* | -1
Cc1ccc(NC(=O)/C=C/c2ccco2)nc1 | 3 | -5 | 5.0* | 1
O=C(COc1ccccc1)NC(NC(=S)Nc1ccccc1C(=O)O)C(Cl)(Cl)Cl (configuration not stated) | -10 | -8 | 1 | 39*
COc1ccc(C(=O)N/C(=C/c2cccs2)C(=O)N2CCN(C)CC2)cc1 | 11 | -1 | 1 | 3
CCOC(=O)c1cnc(Nc2nc3ccccc3o2)nc1C | 12 | -1 | 1 | -1
O=C(COC(=O)c1cccc(S(=O)(=O)N2CCCCCC2)c1)NCc1ccc(Cl)cc1 | 4 | -12 | 2 | 0
COc1cccc(NC(=O)/C=C/c2ccco2)c1 | -2 | -3 | 4.6* | 2
Cc1cc(C(=O)CN2C(=O)C(=O)N(Cc3ccccc3)C2=O)c(C)n1-c1ccccc1F | -4 | 1 | 2 | 5
CCc1ccc(Nc2nc(C)cc(C)n2)cc1 | 1 | -2 | 0 | 1
CCOc1ccc(S(=O)(=O)NCCCn2ccnc2)cc1 | -10 | -6 | 0 | 3
COc1ccc(C(C)(O)c2nc(-c3cnc4ccccc4c3)cs2)cc1 (configuration not stated) | -26 | -1 | 0 | 2
CCOC(=O)c1cc(C)sc1NC(=O)C(c1ccccc1)c1ccccc1 | -16 | -4 | 1 | 5
COc1ccccc1/C=N/NC(=O)CC(=O)NCc1cccnc1 | -3 | -5 | 1 | 1
CCN(CC)CC(C)(C)C(=O)/C=C/c1ccc(/C=C/C(=O)C(C)(C)CN(CC)CC)cc1 | -6 | 2 | 12* | 0
CCOC(=O)c1c(NC(=O)C2CCCCC2C(=O)O)sc2c1CCCCC2 (configuration not stated) | -14 | -2 | 2 | 45*
O=C(NNC1=Nc2ccccc2SC1)c1ccc(Cl)cc1 | 12 | -11 | 0 | 2
SMILES | HGIII-sPLA2 inh | bovine MsrA act | MsrA inh | rCAG RNA binder
COc1ccc(-n2c(N)c(-c3nc4ccccc4n3C)sc2=S)cc1 | 3 | -4 | 1 | 5
O=C(O)c1ccc(COc2ccc3ccccc3c2/C=C2/NC(=O)N(c3ccccc3)C2=O)cc1 | -38 | 0 | 1 | 74*
CC(C)S(=O)(=O)C/C(N)=N/OS(=O)(=O)c1ccc(Cl)cc1 | 10 | -3 | 1 | 0
CC(C)c1ccc(NC(=O)Nc2nc(C(C)N)cs2)cc1 (configuration not stated) | 11 | -4 | 0 | 33
COc1ccc(/C=N/N=C/c2ccc(OC)c(O)c2)cc1O | -9 | -5 | 7.1* | 2
O=C(O)c1cc(NC(=O)c2ccc(Br)cc2)cc(NC(=O)c2ccc(Br)cc2)c1 | -7 | 5 | -1 | 80*
COc1ccc(Oc2c(C)oc3c(CN(C)C)c(O)ccc3c2=O)cc1 | 2 | -3 | 2 | 2
CC(=O)c1ccc(N2CCN(C(=O)C(=O)c3c(C)[nH]c4ccccc34)CC2)cc1 | -11 | -6 | 4.6* | 5
CCOC(=O)c1c(NC(=O)CSc2nnc(C)s2)sc2c1CCCCC2 | -19 | -2 | 1 | 2
CCN1C(=O)[C@@H]2[C@@H]3CN(S(=O)(=O)c4ccc(C)cc4)[C@@H](c4ccccc4)[C@@H]3C(=O)C[C@@H]2C1=O | -37 | -3 | -1 | 5
COc1ccccc1N(CC(=O)Nc1ccc(S(=O)(=O)N2CCOCC2)cc1)S(C)(=O)=O | 1 | -6 | 1 | 0
Cc1cc(NC(=O)CSc2nnc(-c3ccncc3)n2Cc2ccccc2)n(-c2ccccc2)n1 | 6 | -2 | 0 | -5
Cc1oc2c(CN(C)C)c(O)ccc2c(=O)c1-c1cscn1 | 0 | -5 | 4.8* | 0
COc1ccc2cc(/C=C3\SC(=S)NC3=O)c(N3CCOCC3)nc2c1 | -11 | -6 | 3 | 65*
CCOC(=O)/C=C(\C)Sc1cc(O)c2ccccc2c1O | 5 | 3 | 41* | 25
CCNc1ccccc(C(=O)/C=C/c2ccc3c(c2)OCO3)c1=O | -5 | -2 | 2 | 34
COc1ccc(-c2noc(CSc3nnc(-c4ccccc4)n3C)n2)cc1 | . | -7 | . | .
O=C(O)COc1cccc(/C=C2/SC(=S)N(Cc3ccccc3)C2=O)c1 | -4 | -9 | 3 | 52*
CCCc1c(C)[nH]c2ccc(C(=O)O)cc2c1=S | -7 | -2 | 0 | 45*
O=C(/C=C/c1ccco1)Nc1ccc2c(c1)OCCO2 | 3 | -5 | 4.6* | 2
COc1cc(C2CC=C(C(=O)O)C(c3ccccc3F)N2S(=O)(=O)c2ccc(C)cc2)cc(OC)c1OC (configuration not stated) | -3 | . | . | 24
CCCc1nnc(NC(=O)c2nc(S(=O)(=O)Cc3cccc(C)c3)ncc2Cl)s1 | -10 | -4 | 0 | 35*
Cc1cccc(S(=O)(=O)Nc2cccc3c2C(=O)c2ccccc2-3)c1 | -13 | -2 | 3 | 22
CCOc1cc(/C=C2\SC(=N)N(c3nonc3N)C2=O)ccc1OCCN1CCOCC1 | -23 | -1 | 4 | 40*
Cc1ccc(C(=O)Nc2scc(-c3ccccc3)c2C(=O)O)o1 | -2 | -6 | 4.6* | 13
SMILES | HGIII-sPLA2 inh | bovine MsrA act | MsrA inh | rCAG RNA binder
N/C(=N\OC(=O)COc1ccc2ccccc2c1Br)c1ccccn1 | -14 | -2 | 1 | 2
Cc1cc(C)cc(NC(=O)N2C3CCCC2CC(NC(=O)C2CC2)C3)c1 (configuration not stated) | 0 | -4 | 0 | 0
O=C(Nc1nnc(CSCc2ccccc2F)s1)c1cccc([N+](=O)[O-])c1 | 1 | -8 | 0 | 46*
O=C(NNc1ccccc1)C(=O)NNc1ccccc1 | 6 | -9 | 0 | 3
Cc1cc(C)c2c(-n3cccc3)c(C(=O)NNS(=O)(=O)c3ccc(Cl)cc3)sc2n1 | -56 | 0 | 0 | 35*
Cc1cc(NS(=O)(=O)c2ccc(NC(=O)Nc3cccc(Cl)c3)cc2)no1 | -65 | -3 | -1 | 68*
Cc1[nH]c2ccc(C(=O)O)cc2c1C | 4 | -1 | 0 | -2
